High-throughput results from PubChem BioAssay.
Chronic BCR inh: qHTS Assay to Find Inhibitors of Chronic Active B-Cell Receptor Signaling; ABC-DLBCL IkBa-CBG/CBR reporter, luminescence ratio, 4 h; Potency, µM (series often up to 46.1 µM), for inactives: at the top dose activity change, negative = inhibition, most hits filed as inhibitors; hit rate 0.05% among 340,000; active = well fitted inhibition curve with a large enough effect in the signal ratio, with a control signal flat, not every such curve was filed as active; inconclusive = small, poorly fitted or top-dose-only effect, or effect the other way, or a change in a side signal; the % refers to the signal ratio;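 note: potency is the fitted concentration of half-maximal effect; plate controls were basal doxycycline-induced cells for no effect and cells given 10 µM MG132 for full effect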
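Compounds up to 46 uM were incubated four hours with TMD8 cells whose green CBG68 luciferase is fused to IkappaBalpha; red CBR luminescence normalised the signal, and concentration-effect curves were fitted to fusion, red and ratio data.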
hERG WT inh: qHTS for Inhibitors of KCHN2 3.1: Wildtype qHTS. Voltage-gated inwardly rectifying potassium channel KCNH2 (Homo sapiens), Q12809. U2OS, BacMam KCNH2, thallium flux FluxOr; active compounds read low. activity change, % at 1.84 µM. hit rate 0.37% among 340,000. AID 720551, 2013;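 active = maximum activity change below -70%; inconclusive = maximum activity change between -70% and -50%; inactive = maximum activity change above -50%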; note: % is set by controls: 0 for no effect and ±100 for the full control effect
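U2OS cells were transduced with wild-type KCNH2 virus (2.03 x 10^8 / mL) for 4 h at room temperature, then cultured overnight at 37 C. Thallium flux was read with FluxOr dye. Rate constants were normalized to DMSO controls.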
ALOX12 inh: Primary qHTS assay for inhibitors of human arachidonate 12S-lipoxygenase (ALOX12): Round 2. Polyunsaturated fatty acid lipoxygenase ALOX12 (Homo sapiens), P18054. purified 12hLO, xylenol orange hydroperoxide absorbance. Potency, µM (highest dose often 108 µM), without a hit: at the top dose activity change, negative = inhibition, hits mostly inhibitors. hit rate 1.1% among 580,000; active = well fitted inhibition curve with a large enough effect; inconclusive = small, poorly fitted or top-dose-only effect, or another doubt; inactive = no such curve, though single readings can be large or run the other way; note: potency is the fitted concentration of half-maximal effect; % is set by controls: 0 for no effect and ±100 for the full control effect
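Purified human 12hLO at 150 nM in 25 mM Hepes, 0.01% Triton X-100, pH 7.0, preincubated 15 min at room temperature with compound. Reaction started with 40 uM arachidonic acid, 30 min at room temperature. Hydroperoxide measured by Fe-xylenol orange, 573/405 nm absorbance ratio.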
LDHA inh: qHTS assay for inhibitors of human lactate dehydrogenase. hit rate 0.15% among 480,000. AID 1347041, 2019. purified LDHA, NADH/diaphorase-resazurin fluorescence; active compounds read low. L-lactate dehydrogenase A chain (Homo sapiens), P00338. activity change, % (values are at about 110 or 230 µM); in the data active = activity change below about -30%; inconclusive = mostly about -25% to -30%;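 note: plate controls were DMSO wells for no effect and wells without enzyme for full effect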
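Enzyme activity of human lactate dehydrogenase 5 (2 nM; 0.06 mM NADH, 0.2 mM pyruvate, 5 min, RT) is measured via a resazurin/diaphorase fluorescence readout of residual NADH.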
ClpP mod: qHTS Assay for Activators of ClpP; hit rate 1.9% among 340,000; ATP-dependent Clp protease proteolytic subunit (Bacillus subtilis (strain 168)), P80244; purified B. subtilis ClpP, FRET peptide cleavage, 20 min; AID 651965, 2013; Potency, µM (highest dose often 57.5 µM), without a hit: at the top dose activity change, negative = active; active = well fitted falling curve with a large enough effect; inconclusive = small, poorly fitted or top-dose-only effect; inactive = no such curve, though single readings can be large or run the other way; note: potency is the fitted concentration of half-maximal effect; the source files actives as falling curves though it sought activators and does not explain the sign; nearly all actives have a fitted effect of over 65% in size
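Buffer: 100 mM Tris/HCl pH8, 100 mM KCl, 0.05% low protease BSA, 2.5% glycerol, 0.01% Tween-20. ClpP 10 microg/mL final; 20 min RT; delta FRET normalized to ADEP and DMSO controls.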
KCNH2 3.1 block: qHTS for Inhibitors of KCHN2 3.1: Mutant qHTS; hit rate 0.95% among 340,000; U2OS KCNH2 3.1, thallium flux FluxOr; active compounds read low; Potassium voltage-gated channel subfamily H member 2, brain isoform KCNH2 3.1 (human); activity change, % (tested at about 1.8 µM);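 active = maximum activity change below -70%; inconclusive = maximum activity change from -70% to -50%; inactive = maximum activity change above -50%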;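 note: thallium influx rate constant from kinetic fluorescence after stimulation buffer; % is set by controls: 0 for no effect and ±100 for the full control effect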
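Thallium flux via FluxOr fluorescence (Red40 quencher, 45 min loading) in U2OS cells virally expressing the KCNH2 3.1 isoform (1.77 x 10^8 /mL virus, overnight at 37 C). Rate constants from 2-min kinetic reads post-stimulation, normalised to positive and negative controls.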
Numbers without * were called inactive; ? = inconclusive; . = not tested or not shown; ! = not active in a repeat; [ ] = remark or other dose. Shown are actives, neighbours in structure and some others; about 3% of the full set was active somewhere.

SMILES	Chronic BCR inh	hERG WT inh	ALOX12 inh	LDHA inh	ClpP mod	KCNH2 3.1 block
O=C(Nc1ccccc1Cl)c1ccc2c(Cl)c3c(nc2c1)CCCC3	.	.	?	-1	.	.
COc1ccccc1-n1c(N)c(C(=O)NCC2CCCO2)c2nc3ccccc3nc21 (centres undefined)	?	-26	0%	-4	25µM*	1
O=C(/C=C/c1ccco1)OCC(=O)C12CC3CC(CC(C3)C1)C2	.	.	40µM*	1	.	.
Fc1ccccc1-c1nc(N2CCN(c3cccc(Cl)c3)CC2)c2ccccc2n1	.	.	-24%	-2	32µM*	.
Cc1ccc(S(=O)(=O)Nc2ccc3c(c2)CN(CCc2ccc(F)cc2)C(=O)C(C)O3)cc1F (centres undefined)	.	.	28µM*	.	.	.
O=C(O)c1cccc(NC(=S)NC(=O)C(c2ccccc2)c2ccccc2)c1	?	6	28µM*	-3	12%	3
Cc1ccc(NC(=O)N/C=C/c2ccco2)cc1C	-24%	0	28µM*	2	-1%	12
O=C(Nc1nncs1)c1ccc(Br)c(S(=O)(=O)N2CCCC2)c1	5%	-6	-9%	-3	32µM*	-9
Cc1cc(NC(=O)CN2CCCCC2)no1	-7%	1	?	-32*	.	-16
CCc1ccc(NC(=S)/N=C(\N)Nc2nc(C)c3cc(CC)ccc3n2)cc1	-10%	20	35µM*	-2	.	1
O=C1/C(=C\c2ccco2)SC(=S)N1c1ccc(O)cc1	?	4	?	-2	-1%	10
COc1ccc(C(=O)/C(=C/c2ccco2)c2nc3ccccc3o2)cc1	.	.	14µM*	4	.	.
O=C(COc1ccc(Cl)cc1Cl)NC1CCS(=O)(=O)C1 (centres undefined)	.	.	2%	-2	.	.
CCCC(=O)Nc1ccc2oc(-c3cccnc3)nc2c1	0%	0	?	2	16µM*	3
Cc1c(C(c2cccc([N+](=O)[O-])c2O)c2c(C)n(C)n(-c3ccccc3)c2=O)c(=O)n(-c2ccccc2)n1C	5%	-1	-19%	7	1%	-2
CCOC(=O)C1=C(C)c2ccccc2OC1(CC)C(=O)OCC (centres undefined)	3%	4	-28%	8	-1%	0
CSc1nnnn1-c1cccc(NC(=O)c2cccc(Cl)c2)c1	.	.	?	-8	.	.
c1ccc(CCc2nc3nccc(-c4ccco4)n3n2)cc1	.	.	-18%	.	.	.
Cc1c(Cl)cccc1-n1nc(C)c2c(C(=O)NCc3ccccc3)cc(C3CC3)nc21	.	.	-18%	-8	13µM*	.
O=C(C1COc2ccccc2O1)N1CCN(c2ccc([N+](=O)[O-])cc2)CC1 (centres undefined)	0%	3	?	-4	-12%	-73*
O=C(O)CCC1CCN(S(=O)(=O)c2ccccc2F)CC1	.	.	19%	.	.	.
O=C(Nn1cnnc1)c1ccc(Br)cc1	.	.	-48%	-13	.	.
O=C(Nc1ccc2oc(-c3cccnc3)nc2c1)c1ccc(OCc2ccccc2)cc1	.	.	67%	-5	.	.
Cc1cccc(OCC2(CNC3CCOCC3)C[C@@H](O)[C@@H](O)C2)n1 (some centres undefined)	.	.	25µM*	.	.	.
N#Cc1c(Nc2cccc(F)c2)sc(C(=O)c2ccc(Cl)cc2)c1N	.	.	45µM*	-2	0%	.
SMILES	Chronic BCR inh	hERG WT inh	ALOX12 inh	LDHA inh	ClpP mod	KCNH2 3.1 block
CCN(CC)S(=O)(=O)c1ccc(S(=O)(=O)N2CCCC2)cc1	?	-11	-1%	-10	.	11
COc1ccc(NC(=O)C2CC(c3ccc(OC)c(OC)c3)=NO2)cc1 (centres undefined)	.	.	-9%	4	.	.
CCCCNc1oc(/C=C/c2cccc(OC)c2)nc1C#N	.	.	?	-1	.	.
O=C1NN(c2ccc(F)cc2)C(=O)/C1=C\C=C\c1ccco1	3%	-31	45µM*	-3	-1%	1
COc1ccc(-c2cc(OC)c3ccccc3n2)cc1	0%	15	45µM*	-2	20µM*	-18
CC1CCN(C(=O)CSc2nc(N)c3c4c(sc3n2)CN(C)CC4)CC1	?	-14	.	1	28µM*	14
CCCCCCNc1nc(NCc2ccco2)nc(OCC)n1	-13%	-24	14%[57.4 µM]	8	-3%	-73*
CCN1c2cc(C(=O)N3CCN(c4ccccc4)CC3)ccc2C(=O)N2CCCCCC21 (centres undefined)	.	.	-1%	.	.	.
CCCN1CCN(CCCNC(=O)Cn2c(-c3cccs3)cc3ccccc32)CC1	.	.	-2%	-6	35µM*	.
NC(=S)Nc1ccccc1Br	-3%	-5	?	-1	-1%	-5
CC(Oc1ccccc1)C(=O)N1CCN(C(=O)C(C)Oc2ccccc2)CC1 (centres undefined)	?	13	-5%	-7	-1%	.
Cc1ccc(S(=O)(=O)Nc2ccc(NC(=O)c3cccs3)cc2)cc1	?	3	?	1	2%	8
Nc1cc(Cc2ccccc2)ccc1O	.	14	5.6µM*	0	-3%	16
C[S+](=O)([O-])N1CCCC(c2nn(-c3ccc(F)cc3)c(=O)[nH]2)C1 (centres undefined)	.	.	15%	.	.	.
COC[C@@H]1CN(C(=O)Cc2cccc(F)c2)C[C@H]1c1ccncc1	.	.	12%	.	.	.
COC(=O)C1=C(C)Nc2nc3ccccc3n2C1c1ccccc1 (centres undefined)	.	.	13%	-4	.	.
CCOc1ccc(C(=O)N2CCCN(c3cc(-c4ccc(Cl)cc4)[nH]n3)CC2)cc1OCC	.	.	15%	.	.	.
Cc1ccccc1NC(NC(=O)c1cccs1)C(Cl)(Cl)Cl (centres undefined)	5%	-4	2%	-2	25µM*	-3
CC1(C)CC(NC(=S)Nc2ccccc2F)CC(C)(C)N1	.	.	?	-3	.	.
CNC(=O)N1CCC(C2CCN(S(=O)(=O)c3cc(F)ccc3OC)C2)CC1 (centres undefined)	.	.	10%	.	.	.
CCn1c(=NC(=O)c2ccc(S(=O)(=O)N3CCOCC3)cc2)sc2cccc(OC)c21	17%	-4	0%	-4	32µM*	-16
COc1ccccc1/C=C/CN1CCCC(CO)(CCc2ccccc2)C1 (centres undefined)	-9%	-26	0%	-2	.	-75*
